Results from PubChem BioAssay (NCATS).
Results filed as inconclusive are left out. The source made the active and inactive calls. The call rests on the fitted dose curve; in most records, active means well fitted inhibition curve with a large enough effect; inconclusive means small, poorly fitted or top-dose-only effect; inactive means flat fitted curve, though single readings scatter.

Key:
Assay in all cases: qHTS profiling for inhibitors of Plasmodium falciparum proliferation (AID 504749); further: nearly all actives have a fitted effect of over 60% in size
Settings in all cases: P. falciparum in erythrocytes, SYBR Green DNA, 72 h; series mostly up to 28.7 µM
CP194 = tested on: CP194
Summary of the method: (§1)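 SYBR Green fluorescence (ex 485 nm, em 535 nm) reports parasite DNA after 72 h compound exposure of infected red cells at 0.3% parasitemia, 2.5% hematocrit; signal normalized to 0.29 uM artemisinin and vehicle wells.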

CP201 = tested on: CP201
Summary of the method: as §1

CP203 = tested on: CP203
Summary of the method: as §1

CP211 = tested on: CP211
Summary of the method: as §1

CP215 = tested on: CP215
Summary of the method: as §1

CP217 = tested on: CP217
Summary of the method: as §1

CP237 = tested on: CP237
Summary of the method: as §1

CP238 = tested on: CP238
Summary of the method: as §1

CP247 = tested on: CP247
Summary of the method: as §1

CP250 = tested on: CP250
Summary of the method: as §1

CP252 = tested on: CP252
Summary of the method: as §1

CP256 = tested on: CP256
Summary of the method: as §1

CP260 = tested on: CP260
Summary of the method: as §1

CP262 = tested on: CP262
Summary of the method: as §1

CP265 = tested on: CP265
Summary of the method: as §1

CP266 = tested on: CP266
Summary of the method: as §1

CP268 = tested on: CP268
Summary of the method: as §1

CP269 = tested on: CP269
Summary of the method: as §1

CP286 = tested on: CP286
Summary of the method: as §1

CP291 = tested on: CP291
Summary of the method: as §1

Measured: Potency

CN1C(=O)C[C@@H](C(=O)N[C@@H](Cc2cnc[nH]2)C(=O)N2CCC[C@H]2C(N)=O)NC1=O
inactive: CP194 | CP201 | CP203 | CP211 | CP215 | CP217 | CP237 | CP238 | CP247 | CP250 | CP252 | CP256 | CP260 | CP262 | CP265 | CP266 | CP268 | CP269 | CP286 | CP291

O=P(O)(O)OP(=O)(O)OP(=O)(O)O
inactive: CP194 | CP201 | CP203 | CP211 | CP215 | CP217 | CP237 | CP238 | CP247 | CP250 | CP252 | CP256 | CP260 | CP262 | CP265 | CP266 | CP268 | CP269 | CP286 | CP291

S=C=Nc1ccc(N=C=S)cc1
inactive: CP194 | CP201 | CP203 | CP211 | CP215 | CP217 | CP237 | CP238 | CP247 | CP250 | CP252 | CP256 | CP260 | CP262 | CP265 | CP268 | CP269 | CP286 | CP291

O=C1CCC(=O)N1CO
inactive: CP194 | CP201 | CP203 | CP211 | CP215 | CP217 | CP237 | CP238 | CP247 | CP250 | CP252 | CP256 | CP260 | CP262 | CP265 | CP266 | CP268 | CP269 | CP286 | CP291

CCN(CC)CCOc1ccccc1OC
inactive: CP194 | CP201 | CP203 | CP211 | CP215 | CP217 | CP237 | CP238 | CP247 | CP250 | CP252 | CP256 | CP260 | CP262 | CP265 | CP266 | CP268 | CP269 | CP286 | CP291

NC(N)=O
inactive: CP194 | CP201 | CP203 | CP211 | CP215 | CP217 | CP237 | CP238 | CP247 | CP250 | CP252 | CP256 | CP260 | CP262 | CP265 | CP266 | CP268 | CP269 | CP286 | CP291

CC(=O)N=c1sc(S(N)(=O)=O)nn1C
inactive: CP194 | CP201 | CP203 | CP211 | CP215 | CP217 | CP237 | CP238 | CP247 | CP250 | CP252 | CP256 | CP260 | CP262 | CP265 | CP266 | CP268 | CP269 | CP286 | CP291

O=C1c2ccccc2C(=O)C1c1ccc(F)cc1
inactive: CP194 | CP201 | CP203 | CP211 | CP215 | CP217 | CP237 | CP238 | CP247 | CP250 | CP252 | CP256 | CP260 | CP262 | CP265 | CP266 | CP268 | CP269 | CP286 | CP291

CC(CNC(=O)c1cccnc1)NC(=O)c1cccnc1 (stereo not given)
inactive: CP194 | CP201 | CP203 | CP211 | CP215 | CP217 | CP237 | CP238 | CP247 | CP250 | CP252 | CP256 | CP260 | CP262 | CP265 | CP266 | CP268 | CP269 | CP286 | CP291

O=C(O)c1ccc(NC(=O)[C@H](Cc2ccc(O)cc2)NC(=O)c2ccccc2)cc1
inactive: CP194 | CP201 | CP203 | CP211 | CP215 | CP217 | CP237 | CP238 | CP247 | CP250 | CP252 | CP256 | CP260 | CP262 | CP265 | CP266 | CP268 | CP269 | CP286 | CP291

Cc1cc(C)c(NC(=O)C[C@H](CC(=O)O)c2cccc3ccccc23)c(C(=O)N2CCC3(CCCC3)CC2)c1
inactive: CP194 | CP201 | CP203 | CP211 | CP215 | CP217 | CP237 | CP238 | CP247 | CP250 | CP252 | CP256 | CP260 | CP262 | CP265 | CP266 | CP268 | CP269 | CP286 | CP291

O=C(O)c1cc(N=Nc2ccc(O)c(C(=O)O)c2)ccc1O
inactive: CP194 | CP201 | CP203 | CP211 | CP215 | CP217 | CP237 | CP238 | CP247 | CP250 | CP252 | CP256 | CP260 | CP262 | CP265 | CP266 | CP268 | CP269 | CP291

O=C1[O][Bi][O]c2ccccc21
inactive: CP194 | CP201 | CP203 | CP211 | CP215 | CP217 | CP237 | CP238 | CP247 | CP250 | CP252 | CP256 | CP260 | CP262 | CP265 | CP268 | CP269 | CP286 | CP291

FC(F)OC(Cl)C(F)(F)F (stereo not given)
inactive: CP194 | CP201 | CP203 | CP211 | CP215 | CP217 | CP237 | CP238 | CP247 | CP250 | CP252 | CP256 | CP260 | CP262 | CP265 | CP266 | CP269 | CP286 | CP291

NCC[C@H](O)C(=O)N[C@@H]1C[C@H](N)[C@@H](O[C@H]2O[C@H](CN)CC[C@H]2N)[C@H](O)[C@H]1O[C@H]1O[C@H](CO)[C@@H](O)[C@H](N)[C@H]1O
inactive: CP194 | CP201 | CP203 | CP211 | CP215 | CP217 | CP237 | CP238 | CP247 | CP250 | CP252 | CP256 | CP260 | CP262 | CP265 | CP266 | CP268 | CP269 | CP286 | CP291

O=C(O)Cc1nn(Cc2ccc(Br)cc2F)c(=O)c2ccccc12
inactive: CP194 | CP201 | CP203 | CP211 | CP215 | CP217 | CP237 | CP238 | CP247 | CP250 | CP252 | CP256 | CP260 | CP262 | CP265 | CP266 | CP268 | CP269 | CP286 | CP291

C[Se]CC[C@H](N)C(=O)O
inactive: CP194 | CP201 | CP203 | CP211 | CP215 | CP217 | CP237 | CP238 | CP247 | CP250 | CP252 | CP256 | CP260 | CP262 | CP265 | CP266 | CP268 | CP269 | CP286 | CP291

O=C(O)CCC/C=C\C[C@@H]1[C@@H](/C=C/[C@@H](O)COc2cccc(C(F)(F)F)c2)[C@H](O)C[C@@H]1O
inactive: CP194 | CP201 | CP203 | CP211 | CP215 | CP217 | CP237 | CP238 | CP247 | CP250 | CP252 | CP256 | CP260 | CP262 | CP265 | CP266 | CP268 | CP269 | CP286 | CP291

Cc1ccc(S(=O)(=O)O)cc1C
inactive: CP194 | CP201 | CP203 | CP211 | CP215 | CP217 | CP237 | CP238 | CP247 | CP250 | CP252 | CP256 | CP260 | CP262 | CP265 | CP268 | CP269 | CP286 | CP291

O=C1c2ccccc2C(=O)c2c1ccc(O)c2O
inactive: CP194 | CP201 | CP203 | CP211 | CP215 | CP217 | CP237 | CP238 | CP247 | CP250 | CP252 | CP256 | CP260 | CP262 | CP265 | CP266 | CP268 | CP269 | CP286 | CP291
